Data on 52 compounds can be found in ChEMBL document CHEMBL3988442, “University of Dundee, Small-Polar-MMV Screening Library” (2021).

The structures appear in SMILES notation. Among all 48,000 compounds or so, about 13,000 (27%) showed an effect of 50% or more. The list shows a part of the results.

The experiment relates to Wolbachia pipientis. Briefly: Anti-Wolbachia Cell-Based Screen. It counts as functional. The conditions noted are these: 5 µM. More on the design: scale not given: in the data most compounds retested in dose-response had high values.
Take `O=C(NCCN1CCc2ccccc21)c1cc(-c2ccc(O)cc2)n[nH]1`: the “Percent Effect” value was -2.452%.

As to `Cc1cc(NC(=O)CCc2ccsc2)n(C)n1`, the “Percent Effect” value is recorded as 5.21%. Under `CC(NC(=O)Nc1nccs1)C(=O)NC1CCCC1` (configuration not stated) stands 13.07%; under `CC(C)n1cnnc1Cn1c(=O)cnc2ccccc21`, -19.8%. Under `O=C(Cc1csc(-c2ccccc2Cl)n1)NCc1cccc(C(=O)O)c1` stands 96.86%; under `CCc1ccc(CN2CCC3(CCCN(C(=O)N(C)C)C3)C2)o1` (configuration not stated), 2.362%; under `CCC(CO)N(Cc1cccs1)C(=O)CSC` (configuration not stated), -12.18%.

`CNS(=O)(=O)CCCN1CCN(C(C#N)c2ccccc2)CC1` (configuration not stated): the “Percent Effect” value stood at 112.4%. On to `Cc1cc(=O)n(C)cc1NC(=O)NCc1cccc(F)c1`, for which the “Percent Effect” value is 28.52%.

Consider `COC(=O)CC(NC(=O)c1cccc(N2CCCC2=O)c1)c1cccs1` (configuration not stated), for which the “Percent Effect” value was determined as 6.294%. Under `Cc1cccc(CN2C(=O)C[C@H]3[C@@H]2CCN3Cc2ccc(F)cc2)n1.O=C(O)C(F)(F)F.O=C(O)C(F)(F)F` stands 93.32%; under `Cc1nc(NC(=O)c2cccnc2N2CCOCC2)sc1C`, -47.07%; under `CSc1[nH]nc(NC(=O)c2cccs2)c1C#N`, 125.8%. Under `CC(O)CC(C)(C)CNS(=O)(=O)c1cccc(Cl)c1C#N` (configuration not stated) stands -3.91%; under `COCC(=O)N1CCC2(C1)c1ccccc1S(=O)(=O)N2CC1CC1` (configuration not stated), 95.12%; under `Cc1ccsc1C(=O)N1CC2CC1(C(=O)NCC1CC1)C2`, -19.62%. For `Cc1cccnc1CN1CCN(C(=O)c2ccn(C(C)(C)C)c2)CC1`, the “Percent Effect” value worked out at 140.1%.

Take `CN(C)c1ccc(-c2nnc([C@H]3CCN(C4CCCCC4)C3)o2)cc1`: the “Percent Effect” value is -10.19%. On to `CC(NCc1ccc(OCC(N)=O)cc1)c1ccc(Cl)cc1.Cl` (configuration not stated), for which the “Percent Effect” value is on record as -2.794%. As to `Cc1nc([C@H]2C[C@@H]3CCN(Cc4ccc5c(c4)OCO5)C[C@H]3O2)no1`, the “Percent Effect” value was determined as -27.54%. With `O=C(NCc1ccco1)[C@H]1C[C@@H]2CCN(c3nncs3)C[C@H]2O1.O=C(O)C(F)(F)F`, the “Percent Effect” value was found to be 106%. Under `CC(=O)NCCCNCc1c(C)nn(CC(C)C)c1N(C)C` stands -6.238%; under `Cc1cnc(N2C[C@@H]3[C@@H](C(=O)NC(C)C)CCS(=O)(=O)[C@@H]3C2)nc1`, -24.89%. Then `c1ccc(CN2CCN(c3ccc4nncn4n3)CC2)nc1`, with 81.68%; and `CN(Cc1cccnc1)[C@@H]1CN(C(=O)c2ccno2)[C@@H]2CCCO[C@H]12.O=C(O)C(F)(F)F.O=C(O)C(F)(F)F`, with 103.3%; and `Cc1cnn(CC2CCCN2c2ncnc3c2CCC3)c1` (configuration not stated), with 7.449%.

Turning to `CCC(C)CN1CCC(n2cc(C3CCCC3)nn2)CC1` (configuration not stated), the “Percent Effect” value was -13.12%.

For `N#Cc1ccc(CN2C[C@@H]3OCC(=O)N(CC(N)=O)[C@@H]3C2)cc1`, the “Percent Effect” value is reported as -3.646%. Under `CN(CC(=O)NC(Cc1ccsc1)c1cccnc1)Cc1ccccn1.Cl` (configuration not stated) stands 89.62%; under `CC(Cn1cccn1)NC(=O)Nc1ccc(F)cc1` (configuration not stated), 5.847%. Regarding `CC(Cn1cccn1)NCc1nc(-c2ccc3c(c2)OCO3)no1` (configuration not stated), the “Percent Effect” value is recorded as -6.149%. Under `Cn1ccc(C(=O)N2CCN(c3cc(C#N)ccn3)CC2)cc1=O` stands 6.84%; under `COc1ccc(C(=O)NC2CC2)c(OC2CCN(C(C)CO)CC2)c1` (configuration not stated), -4.273%; under `Cc1ccc(CN(C)Cc2cc(C3CC3)[nH]n2)c(O)n1`, 7.171%.

With `Cc1cncc(C2CCCN(C(=O)c3ccc(C)[nH]c3=O)C2)n1` (configuration not stated), the “Percent Effect” value is 1.082%. Under `Cc1cn2nc(N3CCCC3C(=O)N3CCN(C)CC3)sc2n1` (configuration not stated) stands -72.4%; under `O=C(Nc1ccccc1-c1cccs1)N1CCN(CC(F)F)CC1`, -15.51%. Then `O=C(NCCOc1ccccc1)C1NCCc2[nH]cnc21` (configuration not stated), with 9.443%; and `CCOCC(O)CN1CCN(C(=O)c2ccc(OC)cc2)CC1` (configuration not stated), with 101.3%; and `CN(Cc1ccco1)C[C@H]1OC[C@@H]2CCN(Cc3ccsc3)C[C@@H]21.O=C(O)C(F)(F)F.O=C(O)C(F)(F)F`, with -7.864%. As to `O=C(O)C(F)(F)F.O=C(O)C(F)(F)F.c1cc(CN2CCO[C@H]3[C@H](OCCN4CCCC4)CC[C@@H]32)co1`, the “Percent Effect” value is 81.09%. Then `COC(=O)c1ccc(CNC(=O)Cc2csc(C(C)=O)c2)cc1`, with 12.04%; and `O=C(NCc1ccccc1CN1CCC(O)CC1)Nc1ccccn1`, with -0.8138%; and `CC(=O)NCCCSCCOc1cccc(C#N)c1`, with -7.407%. Then `COC(=O)C1CCCN1C(=O)c1ccc(-n2nc(C)cc2C)cc1` (configuration not stated), with -11.77%; and `O=C(Cn1cnnn1)Nc1ccc(F)cc1OCC1CC1`, with 11.02%; and `COc1cccc(-c2nc(CNC(C)Cn3cccn3)cs2)c1` (configuration not stated), with 12.67%.

Turning to `O=S(=O)(c1ccccc1)N1C(CN2CCOCC2)[C@]2(O)CC[C@H]1CC2` (some centres not stated), the “Percent Effect” value is recorded as 83.09%.

For the compound `Cc1csc(N2CCN(C(=O)CCNc3ncccn3)CC2)n1`, the “Percent Effect” value was -3.8%.

Take `O=S(=O)(C1CC1)N1CCn2c(Cn3cncn3)cnc2C1`: the “Percent Effect” value is listed as 13.19%. As for `Cc1noc(NC(=O)c2ccc(Br)cc2)n1`, the “Percent Effect” value came out at 7.251%. As to `O=C(CCn1cncn1)N1CC[C@@H](c2ccc3ccccc3c2)[C@H](O)C1`, the “Percent Effect” value is 2.781%.
